Among the test systems are DU-145 prostate; K-562 leukemia; MALME-3M melanoma; MDA-MB-231 breast; RXF 393 renal; SF-268 CNS; SF-295 CNS; SF-539 CNS; UACC-257 melanoma; M14 melanoma; HCT-15 colon; HT29 colon; SNB-75 CNS; SNB-19 CNS; U251 CNS; PC-3 prostate; SK-MEL-5 melanoma; UACC-62 melanoma; LOX IMVI melanoma; SK-MEL-28 melanoma.
Assay in all cases: NCI-60 one-dose screen, 48 h (100 = growth as untreated, 0 = no growth, -100 = all killed)
Common to all, as to conditions: 10 µM unless noted

Structures are written as SMILES. This is part of a sample that, as a whole, favours compounds with a hit. Of some 83,000 tested, about 20% had one in any assay.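 Values shown are percent growth following 48 h exposure of cells in 96-well plates to a single concentration of compound; below 10 was considered active.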 Unmarked numbers belong to inactive results. The source made the active and inactive calls.

In the case of `O=C1COc2ccccc2C(=O)N1CCCCNc1ccccc1`, the growth in the experiment on DU-145 prostate is 96.3%; with K-562 leukemia, 68.5%; with MALME-3M melanoma it was 102%; with MDA-MB-231 breast, 88.8%; in the experiment with RXF 393 renal, 123%; in the experiment with SF-268 CNS, 73.2%. The growth was 96.3% in the experiment on SF-295 CNS; 63.2% in the experiment on SF-539 CNS; 105% in the experiment on UACC-257 melanoma; 99.1% in the experiment with M14 melanoma; 90.6% in the experiment with HCT-15 colon; 81.8% in the experiment on HT29 colon. Moreover, the growth in the experiment on SNB-75 CNS is 106%; in the experiment with SNB-19 CNS it was 94.1%; in the experiment with U251 CNS, 85.7%; in the experiment with PC-3 prostate, 47.2%; in the experiment on SK-MEL-5 melanoma, 99.3%; in the experiment with UACC-62 melanoma, 95%. Moreover, the growth was 101% in the experiment with LOX IMVI melanoma and 103% in the experiment on SK-MEL-28 melanoma.
Turning to `COc1cc(NS(C)(=O)=O)ccc1Cc1c2ccccc2nc2ccccc12`, the growth in the experiment with DU-145 prostate was 11%; with K-562 leukemia, 18.2%; with MALME-3M melanoma, 14.8%; with MDA-MB-231 breast it was 53.2%; with RXF 393 renal, -13.4% (active); in the experiment on SF-268 CNS it was 22.4%. In addition, the growth in the experiment with SF-295 CNS was 3.77% (active); in the experiment on SF-539 CNS, -28.5% (active); with UACC-257 melanoma, 25%; in the experiment with M14 melanoma, 10%; with HCT-15 colon, 18.3%; in the experiment with HT29 colon, 8.23% (active). The growth with SNB-75 CNS was 21.4%; with SNB-19 CNS, 25.9%; with U251 CNS, 18.7%; in the experiment with PC-3 prostate, 55.2%; in the experiment with SK-MEL-5 melanoma, 8.33% (active); in the experiment on UACC-62 melanoma, 26.1%. Also, the values for the growth in the experiment with LOX IMVI melanoma and in the experiment on SK-MEL-28 melanoma were -26.2% (active) and 50.7%, respectively.
With `NCC(=O)NS(=O)(=O)OC[C@H]1O[C@@H](n2cnc3c(N)ncnc32)[C@H](O)[C@@H]1O`, the growth in the experiment with DU-145 prostate is -31.7% (active); in the experiment with K-562 leukemia, 7.38% (active); in the experiment on MALME-3M melanoma, -2.82% (active); in the experiment with MDA-MB-231 breast, 2.61% (active); in the experiment with RXF 393 renal, -36.6% (active); in the experiment on SF-268 CNS, 3.78% (active). The growth was -33.7% (active) in the experiment with SF-295 CNS; -9.36% (active) in the experiment with SF-539 CNS; 27.4% in the experiment on UACC-257 melanoma; -23.1% (active) in the experiment with M14 melanoma; 11.4% in the experiment on HCT-15 colon; 6% (active) in the experiment on HT29 colon. Further, the growth in the experiment with SNB-75 CNS was -6.72% (active); in the experiment with SNB-19 CNS, -6.06% (active); in the experiment with U251 CNS, -39.3% (active); in the experiment with PC-3 prostate, 9.66% (active); in the experiment on SK-MEL-5 melanoma, -0.341% (active); with UACC-62 melanoma, 30.7%. Also, the values for the growth in the experiment with LOX IMVI melanoma and with SK-MEL-28 melanoma were -45.6% (active) and 8.36% (active), respectively.
Regarding `Fc1ccc(/C=N/n2c(-c3cc(Cl)cc(Cl)c3Cl)nn(CNc3ccc(Cl)nn3)c2=S)cc1`, the growth with DU-145 prostate is 121%; with K-562 leukemia, 85.8%; with MALME-3M melanoma it was 103%; in the experiment with MDA-MB-231 breast, 83.3%; in the experiment on RXF 393 renal it was 97%; in the experiment with SF-268 CNS, 105%. Besides, the growth is 121% in the experiment with SF-295 CNS; 97.6% in the experiment with SF-539 CNS; 98.1% with UACC-257 melanoma; 85.6% in the experiment with M14 melanoma; 110% in the experiment on HCT-15 colon; 103% in the experiment with HT29 colon. In addition, the growth with SNB-75 CNS was 99.4%; with SNB-19 CNS, 101%; with U251 CNS, 90%; in the experiment with PC-3 prostate, 86.7%; in the experiment with SK-MEL-5 melanoma, 102%; in the experiment on UACC-62 melanoma, 86.7%. Further, the figures for the growth in the experiment on LOX IMVI melanoma and in the experiment on SK-MEL-28 melanoma were 96.8% and 108%, respectively.
Take `COc1ccc(-c2nnc(SCC(=O)Nc3ccc(C(=O)/C=C/c4ccc(Cl)cc4)cc3)o2)cc1OC`: the growth is 78.9% in the experiment with DU-145 prostate; 52% with K-562 leukemia; 5.79% (active) in the experiment on MALME-3M melanoma; 76.3% in the experiment with MDA-MB-231 breast; 95.9% in the experiment on RXF 393 renal; 82.2% in the experiment on SF-268 CNS. In addition, the growth in the experiment with SF-295 CNS was 80.4%; with SF-539 CNS, 54.5%; in the experiment with UACC-257 melanoma, 91.4%; in the experiment on M14 melanoma, 81.7%; in the experiment on HCT-15 colon it was 81.3%; in the experiment with HT29 colon, 89.8%. Moreover, the growth in the experiment with SNB-75 CNS is 71.4%; in the experiment with SNB-19 CNS, 84.6%; with U251 CNS, 88.5%; in the experiment with PC-3 prostate, 84.6%; with SK-MEL-5 melanoma it was 56.7%; in the experiment on UACC-62 melanoma it was 62.7%. Further, the growth in the experiment with LOX IMVI melanoma was 79%; in the experiment with SK-MEL-28 melanoma, 82.2%.
Turning to `O=C(N/N=C/c1ccccc1O)c1ccccc1O`, the growth was 38.7% with DU-145 prostate; 37.8% with K-562 leukemia; 47.9% in the experiment on MALME-3M melanoma; 56.7% in the experiment on MDA-MB-231 breast; 54% with RXF 393 renal; 36.6% in the experiment on SF-268 CNS. The growth was 42.1% in the experiment with SF-295 CNS; 34.5% in the experiment on SF-539 CNS; 5.06% (active) in the experiment on UACC-257 melanoma; 36.5% with M14 melanoma; 30.1% in the experiment with HCT-15 colon; 72.9% in the experiment on HT29 colon. For the same molecule, the growth in the experiment with SNB-75 CNS was 78.3%; in the experiment with SNB-19 CNS it was 51.7%; in the experiment on U251 CNS it was 36.2%; with PC-3 prostate, 39.6%; in the experiment with SK-MEL-5 melanoma it was 10.6%; with UACC-62 melanoma, 24%. The growth in the experiment on LOX IMVI melanoma was 12.8%; in the experiment with SK-MEL-28 melanoma it was 46.9%.
With `O=C(O)c1ccc(-n2cc(/C=N/Nc3ccc(F)cc3)c(-c3cccc(C(F)(F)F)c3)n2)cc1`, the growth is 81.6% in the experiment on DU-145 prostate; 11.1% in the experiment on K-562 leukemia; 88.2% in the experiment with MALME-3M melanoma; 87.8% in the experiment on MDA-MB-231 breast; 101% in the experiment on RXF 393 renal; 67% in the experiment on SF-268 CNS. Further, the growth is 54% in the experiment with SF-295 CNS; 75.6% in the experiment on SF-539 CNS; 91.2% in the experiment with UACC-257 melanoma; 51.3% with M14 melanoma; 53.6% with HCT-15 colon; 86.8% in the experiment on HT29 colon. The growth in the experiment with SNB-75 CNS was 88.4%; in the experiment with SNB-19 CNS, 91.3%; with U251 CNS, 84.9%; in the experiment on PC-3 prostate, 62.6%; in the experiment on SK-MEL-5 melanoma, 87.6%; in the experiment on UACC-62 melanoma, 24.1%. Further, the growth is 42.8% with LOX IMVI melanoma and 96.1% in the experiment with SK-MEL-28 melanoma.
On to `COc1ccc(-c2nnc(SCC(=O)Nc3ccc(C(=O)/C=C/c4ccccc4)cc3)o2)cc1OC`, for which the growth with DU-145 prostate is 96.7%; in the experiment on K-562 leukemia it was 95.4%; with MALME-3M melanoma it was 104%; with MDA-MB-231 breast, 106%; in the experiment with RXF 393 renal it was 99.8%; with SF-268 CNS, 97.6%. Besides, the growth in the experiment on SF-295 CNS was 104%; with SF-539 CNS, 95.7%; in the experiment with UACC-257 melanoma, 105%; in the experiment on M14 melanoma it was 105%; with HCT-15 colon, 94.6%; in the experiment on HT29 colon, 93.4%. Besides, the growth was 92.8% with SNB-75 CNS; 92.2% with SNB-19 CNS; 98% in the experiment on U251 CNS; 100% with PC-3 prostate; 87.1% in the experiment with SK-MEL-5 melanoma; 92.4% with UACC-62 melanoma. The growth in the experiment with LOX IMVI melanoma is 85.9%; with SK-MEL-28 melanoma, 106%.

The values are drawn from PubChem BioAssay (NCI).
